Reference: PubChem BioAssay (EPA / NIEHS)
The source made the active and inactive calls. Rule for the calls: active = hit-call score of the fitted dose curve at least 0.9, where 1 is the maximum; inactive = score below 0.9.

What was measured:
Settings in all cases: mRNA level, 48 h; actives raise or lower the signal
CYP2C9 (gene 1559) = assay: LTEA_HepaRG_CYP2C9: Life Technologies and Expression Analysis (LTEA) Assay for CYP2C9 using HepaRG (AID 2283484)
Method in brief: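 Eight-point concentration-response (highest 100 uM, half-log dilutions) in HepaRG cells for 48 h; CYP2C9 expression by qRT-PCR normalized to ACTB, GAPDH, POLR2A. Bidirectional fit, DMSO baseline.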

CYP2E1 (gene 1571) = assay: LTEA_HepaRG_CYP2E1: Life Technologies and Expression Analysis (LTEA) Assay for CYP2E1 using HepaRG (AID 2283485)
Method in brief: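 CYP2E1 transcript measured by Fluidigm qRT-PCR against three housekeeping genes in human HepaRG cells treated 48 h (top 100 uM, half-log steps, 0.5% DMSO vehicle). Gain or loss fitted relative to DMSO baseline.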

CYP4A11 (gene 1579) = assay: LTEA_HepaRG_CYP4A11: Life Technologies and Expression Analysis (LTEA) Assay for CYP4A11 using HepaRG (AID 2283486)
Method in brief: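 Readout is CYP4A11 mRNA induction or suppression (qRT-PCR, ACTB/GAPDH/POLR2A normalization) in human HepaRG cells after 48 h chemical treatment, concentrations to 100 uM in 0.5% DMSO, fitted bidirectionally against vehicle.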

[1] = read-out: Cytochrome P450 3A4 (Homo sapiens) (UniProt P08684); assay: LTEA_HepaRG_CYP3A4: Life Technologies and Expression Analysis (LTEA) Assay for CYP3A4 using HepaRG (AID 2283487)
Method in brief: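 In a human hepatic line (HepaRG), duplicate wells were treated 48 h with up to 100 uM chemical in half-log dilutions. Endpoint: CYP3A4 mRNA induction or loss relative to 0.5% DMSO vehicle, by qRT-PCR.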

[2] = read-out: DNA damage-inducible transcript 3 (DDIT3), DDIT3 (gene 1649); assay: LTEA_HepaRG_DDIT3: Life Technologies and Expression Analysis (LTEA) Assay for DNA damage-inducible transcript 3 (DDIT3) using HepaRG (AID 2283488)
Method in brief: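 DDIT3 transcript was quantified by qRT-PCR with ACTB/GAPDH/POLR2A normalization after 48 h chemical treatment of differentiated HepaRG cells in 0.5% DMSO. Dosing was eight-point, half-log, top 100 uM, duplicate wells. Curves fitted bidirectionally versus DMSO.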

[3] = read-out: Pro-epidermal growth factor (Homo sapiens) (UniProt P01133); assay: LTEA_HepaRG_EGF: Life Technologies and Expression Analysis (LTEA) Assay for Epidermal growth factor (EGF) using HepaRG (AID 2283489)
Method in brief: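 EGF expression changes in human HepaRG cells are scored by bidirectional fitting relative to 0.5% DMSO controls. Chemicals are tested at eight half-log concentrations up to 100 uM for 48 h in serum-free induction medium.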

[4] = read-out: Early growth response protein 1 (EGR1) transcription factor, EGR1 (gene 1958); assay: LTEA_HepaRG_EGR1: Life Technologies and Expression Analysis (LTEA) Assay for Early growth response protein 1 (EGR1) transcription factor using HepaRG (AID 2283490)
Method in brief: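 EGR1 expression change in human HepaRG after 48 h chemical exposure, assessed by housekeeping-normalized qRT-PCR; concentration-response up to 100 uM, fitted in both directions against DMSO controls.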

[5] = read-out: Ezrin (EZR), EZR (gene 7430); assay: LTEA_HepaRG_EZR: Life Technologies and Expression Analysis (LTEA) Assay for Ezrin (EZR) using HepaRG (AID 2283491)
Method in brief: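 Gain or loss of EZR mRNA is scored relative to 0.5% DMSO in human HepaRG cultures treated 48 h with test chemicals in duplicate, eight half-log concentrations from 100 uM.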

[6] = read-out: Cytochrome P450 3A7 (Homo sapiens) (UniProt P24462); assay: LTEA_HepaRG_CYP3A7: Life Technologies and Expression Analysis (LTEA) Assay for CYP3A7 using HepaRG (AID 2283492)
Method in brief: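 Cells were thawed, plated, cultured 48 h, then treated for a further 48 h with chemicals (eight-point half-log series from 100 uM, 0.5% DMSO). RNA was isolated and CYP3A7 expression quantified by qRT-PCR normalised to ACTB, GAPDH and POLR2A.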

CYP3A5 (gene 1577) = assay: LTEA_HepaRG_CYP3A5: Life Technologies and Expression Analysis (LTEA) Assay for CYP3A5 using HepaRG (AID 2283493)
Method in brief: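 mRNA levels were quantified by qRT-PCR on Fluidigm arrays and normalized to three housekeeping genes. Differentiated HepaRG cells received 48 h exposure (top 100 uM, half-log steps, 0.5% DMSO vehicle, duplicate); bidirectional fitting versus DMSO.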

Measured: AC50

Cytochrome P450 3A7 (Homo sapiens), sequence (P24462 whole entry, looked up): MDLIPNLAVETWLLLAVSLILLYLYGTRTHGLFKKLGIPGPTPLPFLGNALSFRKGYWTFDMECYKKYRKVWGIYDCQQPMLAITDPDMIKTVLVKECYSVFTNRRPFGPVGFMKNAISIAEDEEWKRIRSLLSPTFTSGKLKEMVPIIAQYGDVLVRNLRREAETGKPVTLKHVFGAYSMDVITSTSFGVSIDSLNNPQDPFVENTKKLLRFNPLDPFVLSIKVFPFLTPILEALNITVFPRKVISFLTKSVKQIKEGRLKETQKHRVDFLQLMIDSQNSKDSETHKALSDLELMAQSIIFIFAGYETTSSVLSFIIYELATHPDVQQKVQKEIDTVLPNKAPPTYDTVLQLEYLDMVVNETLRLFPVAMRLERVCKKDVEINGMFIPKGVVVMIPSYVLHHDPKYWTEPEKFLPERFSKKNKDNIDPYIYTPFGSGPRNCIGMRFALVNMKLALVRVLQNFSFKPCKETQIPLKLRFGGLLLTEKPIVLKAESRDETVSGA
Cytochrome P450 3A4 (Homo sapiens), sequence (P08684 whole entry, looked up): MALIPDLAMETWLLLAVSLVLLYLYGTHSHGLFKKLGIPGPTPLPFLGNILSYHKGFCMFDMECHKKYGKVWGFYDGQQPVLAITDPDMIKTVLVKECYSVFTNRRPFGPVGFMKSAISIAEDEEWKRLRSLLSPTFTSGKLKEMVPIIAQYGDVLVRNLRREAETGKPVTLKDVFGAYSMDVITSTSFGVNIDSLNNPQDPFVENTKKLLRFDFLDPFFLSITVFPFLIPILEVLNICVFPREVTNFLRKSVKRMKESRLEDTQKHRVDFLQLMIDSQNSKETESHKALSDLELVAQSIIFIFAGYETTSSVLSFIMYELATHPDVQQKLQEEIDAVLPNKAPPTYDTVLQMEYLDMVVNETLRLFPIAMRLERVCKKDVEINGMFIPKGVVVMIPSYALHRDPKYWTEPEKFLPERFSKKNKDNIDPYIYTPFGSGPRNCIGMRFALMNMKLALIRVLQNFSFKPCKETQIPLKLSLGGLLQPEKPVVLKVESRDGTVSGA

CCN(CC)C(=S)SSC(=S)N(CC)CC
inactive: all assays above

CCCCCCCC/C=C\CCCCCCCC(=O)OC[C@@H](O)[C@H]1OC[C@H](O)[C@H]1O
inactive: all assays above

O=C(O)c1ccc2c(c1)nc(C(=O)NC1CCN(C3CC3)CC1)n2Cc1cc(-c2ccc(Cl)s2)on1
inactive: all assays above

Nc1ccn([C@@H]2O[C@H](CO)[C@@H](O)[C@@H]2O)c(=O)n1
inactive: all assays above

CCCCOC(=O)c1ccccc1
inactive: all assays above

CCCc1ccccc1
inactive: all assays above

O=c1[nH]cnc2c1ncn2[C@H]1CC[C@@H](CO)O1
inactive: all assays above

NC(=O)NN=Cc1ccc([N+](=O)[O-])o1
active: CYP2E1 (gene 1571) 19 µM | [3] 50 µM
inactive: all other assays above

O=C(O)c1cccc(C(=O)O)c1
inactive: all assays above

OCCNCCO
active: CYP2C9 (gene 1559) 50 µM | CYP2E1 (gene 1571) 45 µM
inactive: all other assays above

CCCCCOC(C)=O
inactive: all assays above

CC(=O)c1ccccc1
inactive: all assays above

NNC(=O)c1ccncc1
inactive: all assays above

CC(C)CCCCCCOC(=O)C1CCCCC1C(=O)OCCCCCCC(C)C (stereo not given)
inactive: all assays above

CC1(C)C(=O)N(Cl)C(=O)N1Cl
inactive: all assays above

CC(C)CC(C)O (stereo not given)
inactive: all assays above

C=CN1CCCC1=O
inactive: all assays above
